Experimental findings from PubChem BioAssay (NCI) are described below.

Structures are written as SMILES. About 83,000 compounds went through this panel and 20% of them were active in at least one assay; those are over-represented in the sample as a whole.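 Negative percent growth values reflect cell death: -40 means 40% of the cells present at the start died, and -100 means all died.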 Unmarked numbers belong to inactive results. The source made the active and inactive calls. Rule for the calls: active = growth percent below 10; inactive = the rest.

Test systems include SR leukemia; RPMI-8226 leukemia; OVCAR-8 ovarian; OVCAR-5 ovarian; OVCAR-4 ovarian; SK-OV-3 ovarian; IGROV1 ovarian; OVCAR-3 ovarian; HS 578T breast; NCI/ADR-RES ovarian.
Common to all, as to assay: NCI-60 one-dose screen, 48 h (100 = growth as untreated, 0 = no growth, -100 = all killed)
What all share (conditions): 10 µM unless noted

As for `CCOC(=O)Oc1c(OC)cc(C(=O)O[C@@H]2C[C@@H]3CN4CCc5c([nH]c6cc(OC)ccc56)[C@H]4C[C@@H]3[C@H](C(=O)OC)[C@H]2OC)cc1OC`, the growth in the assay on SR leukemia is -2.39% (active); with RPMI-8226 leukemia, -5.39% (active); with OVCAR-8 ovarian, 75.9%; in the assay on OVCAR-5 ovarian, 90.5%; in the assay on OVCAR-4 ovarian it was 94.7%; in the assay with SK-OV-3 ovarian it was 91.9%. Further, the growth in the assay on IGROV1 ovarian is 82.3%; with OVCAR-3 ovarian it was 38.5%; in the assay on HS 578T breast, 72.1%; in the assay on NCI/ADR-RES ovarian it was 56.5%.

Turning to `CC(=O)NCCCS(=O)(=O)O`, the growth in the assay on SR leukemia was 101%; with RPMI-8226 leukemia, 113%; in the assay on OVCAR-8 ovarian, 104%; with OVCAR-5 ovarian, 100%; in the assay on OVCAR-4 ovarian it was 107%; in the assay on SK-OV-3 ovarian, 103%. For the same compound, the growth in the assay on IGROV1 ovarian was 108%; in the assay with OVCAR-3 ovarian it was 108%; in the assay with HS 578T breast, 83.4%; in the assay with NCI/ADR-RES ovarian it was 101%.

Turning to `Fc1ccc(-n2cc(COc3ncnc4sc5c(c34)CCCC5)nn2)cc1Cl`, the growth with SR leukemia is 93.5%; with RPMI-8226 leukemia it was 96%; with OVCAR-8 ovarian it was 96.7%; in the assay with OVCAR-5 ovarian, 96.6%; in the assay on OVCAR-4 ovarian it was 99.7%; in the assay with SK-OV-3 ovarian it was 103%. Besides, the growth was 91.9% in the assay with IGROV1 ovarian, 112% in the assay with OVCAR-3 ovarian, 104% in the assay on HS 578T breast and 95.1% in the assay with NCI/ADR-RES ovarian.

For the compound `COC(=O)Nc1ccc(NC(=O)OC)cc1`, the growth in the assay on SR leukemia is 105%; in the assay on RPMI-8226 leukemia, 89.4%; in the assay with OVCAR-8 ovarian, 94.6%; in the assay on OVCAR-5 ovarian, 114%; in the assay on OVCAR-4 ovarian, 112%; with SK-OV-3 ovarian, 90.9%. In addition, the growth with IGROV1 ovarian is 120%; with OVCAR-3 ovarian, 111%; with HS 578T breast, 102%; in the assay with NCI/ADR-RES ovarian it was 104%.

Turning to `COc1ccc(/C=C(/c2ccccc2)[N+](=O)[O-])cc1`, the growth in the assay with SR leukemia was -19.1% (active); in the assay with RPMI-8226 leukemia, -28% (active); with OVCAR-8 ovarian, -7.29% (active); in the assay on OVCAR-5 ovarian, -59.6% (active); in the assay with OVCAR-4 ovarian it was -59.5% (active); in the assay with SK-OV-3 ovarian, 9.1% (active). Further, the growth in the assay on IGROV1 ovarian was -26.1% (active); in the assay with OVCAR-3 ovarian, -96.5% (active); in the assay with HS 578T breast, 14.4%; in the assay on NCI/ADR-RES ovarian, 7.74% (active).

Regarding `COc1ccc(C(=O)c2cc3c(N)c(C(=O)Nc4cccc5ccccc45)sc3nc2C)cc1`, the growth is -11.9% (active) in the assay with SR leukemia; 5.61% (active) in the assay with RPMI-8226 leukemia; -5.04% (active) in the assay with OVCAR-8 ovarian; 39.9% in the assay with OVCAR-5 ovarian; 37.2% in the assay with OVCAR-4 ovarian; 32% with SK-OV-3 ovarian. The growth in the assay on IGROV1 ovarian is 23.8%; in the assay with OVCAR-3 ovarian it was -7.2% (active); with HS 578T breast it was 11.3%; with NCI/ADR-RES ovarian, 8.37% (active).

Consider `COc1cccc(CCC(=O)c2cc3c(N)c(C(=O)Nc4ccccc4)sc3nc2C)c1`, for which the growth was 16.2% with SR leukemia; 43.8% in the assay on RPMI-8226 leukemia; 60.2% with OVCAR-8 ovarian; 48.6% in the assay with OVCAR-5 ovarian; 53.9% in the assay with OVCAR-4 ovarian; 56.8% in the assay with SK-OV-3 ovarian. The growth in the assay on IGROV1 ovarian is 34%; in the assay on OVCAR-3 ovarian, 18%; in the assay with HS 578T breast, 21.5%; in the assay on NCI/ADR-RES ovarian, 12.2%.

Take `CCN1C(=O)N(CC)C2C1NN=c1s/c(=C3\C(=O)Nc4ccccc43)c(=O)n12` (stereo not given): the growth with SR leukemia is 18.4%; in the assay with RPMI-8226 leukemia, 36.9%; in the assay with OVCAR-8 ovarian, 31.6%; with OVCAR-5 ovarian, 50.6%; in the assay with OVCAR-4 ovarian it was 51.1%; in the assay on SK-OV-3 ovarian it was 18.4%. Moreover, the growth was 35.2% in the assay with IGROV1 ovarian, -12.8% (active) in the assay on OVCAR-3 ovarian, 13.2% with HS 578T breast and 42% with NCI/ADR-RES ovarian.

As for `COc1cc(C2CC(c3cccc(Nc4ccncc4)c3)=NN2C(C)=O)cc(OC)c1OC` (stereo not given), the growth in the assay on SR leukemia is 27.3%; with RPMI-8226 leukemia, 94.4%; with OVCAR-8 ovarian it was 97%; in the assay with OVCAR-5 ovarian, 98.9%; in the assay on OVCAR-4 ovarian it was 83.8%; with SK-OV-3 ovarian, 90.6%. Moreover, the growth in the assay with IGROV1 ovarian is 89.2%; with OVCAR-3 ovarian, 96.3%; in the assay on HS 578T breast it was 86%; in the assay with NCI/ADR-RES ovarian it was 97.9%.

`N#Cc1c(NC(=O)c2cccc(Br)c2)sc2c1CCCC2`: the growth was 31.9% with SR leukemia; 77.8% with RPMI-8226 leukemia; 81.9% in the assay with OVCAR-8 ovarian; 90.5% with OVCAR-5 ovarian; 75.1% in the assay with OVCAR-4 ovarian; 85.2% in the assay on SK-OV-3 ovarian. For the same compound, the growth in the assay with IGROV1 ovarian is 67.4%; in the assay with OVCAR-3 ovarian, 95%; in the assay on HS 578T breast it was 80.7%; with NCI/ADR-RES ovarian, 76.8%.

Take `Cc1[nH]n(C(=O)c2ccncc2)c(=O)c1N=Nc1ccc(F)c(Cl)c1`: the growth in the assay on SR leukemia is 76.1%; with RPMI-8226 leukemia, 87.6%; in the assay on OVCAR-8 ovarian it was 103%; in the assay on OVCAR-5 ovarian, 114%; with OVCAR-4 ovarian, 112%; in the assay on SK-OV-3 ovarian it was 103%. Moreover, the growth was 95.3% in the assay with IGROV1 ovarian, 98.3% in the assay with OVCAR-3 ovarian, 89.1% in the assay with HS 578T breast and 95.6% in the assay with NCI/ADR-RES ovarian.

As to `COc1cc(NCC(C)(O)CN(CC(C)C)CC(C)C)c2nc(C)ccc2c1` (stereo not given), the growth in the assay with SR leukemia was 87.7%; in the assay on RPMI-8226 leukemia it was 68.6%; in the assay on OVCAR-8 ovarian it was 86.9%; in the assay on OVCAR-5 ovarian, 89.5%; in the assay with OVCAR-4 ovarian it was 23.2%; with SK-OV-3 ovarian it was 98.6%. Also, the growth in the assay on IGROV1 ovarian was 73.4%; in the assay on OVCAR-3 ovarian it was 24.8%; in the assay with HS 578T breast, 83.9%; in the assay with NCI/ADR-RES ovarian it was 79.6%.

For the compound `CCN(CC)CCSCCCNc1c(C)cnc2cc(Cl)ccc12`, the growth with SR leukemia is 30.9%; in the assay on RPMI-8226 leukemia, 83%; with OVCAR-8 ovarian, 93.2%; in the assay on OVCAR-5 ovarian, 98.4%; in the assay with OVCAR-4 ovarian, 86%; in the assay with SK-OV-3 ovarian it was 108%. The growth in the assay with IGROV1 ovarian is 85.4%; in the assay on OVCAR-3 ovarian, 82.5%; with HS 578T breast it was 102%; with NCI/ADR-RES ovarian it was 82.5%.

For `COc1cc(-c2cc(=O)oc3cc(O)ccc23)c(OC)c2c1OCO2`, the growth in the assay on SR leukemia is 84.2%; in the assay with RPMI-8226 leukemia, 60.2%; with OVCAR-8 ovarian, 91.6%; with OVCAR-5 ovarian, 91.6%; in the assay with OVCAR-4 ovarian, 68.9%; in the assay with SK-OV-3 ovarian, 125%. The growth with IGROV1 ovarian was 91.5%; in the assay on OVCAR-3 ovarian, 92.7%; with HS 578T breast, 81.9%; in the assay on NCI/ADR-RES ovarian, 92.6%.
